# Screening data (PubChem)
# Cruzain noTriton – qHTS Assay for Promiscuous and Specific Inhibitors of Cruzain (without detergent). Potency, µM, without a hit: max response, negative = inhibition, actives largely listed as inhibitors. purified cruzain, Z-FR-AMC fluorescence, no detergent. hit rate 2.3% among 200,000. AID 1476, 2009;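 note: plate controls were enzyme without inhibitor for no effect and buffer without enzyme for full effect; nearly all actives have a fitted effect of over 40% in size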
# Target sequence (P25779 123-467 limits assumed): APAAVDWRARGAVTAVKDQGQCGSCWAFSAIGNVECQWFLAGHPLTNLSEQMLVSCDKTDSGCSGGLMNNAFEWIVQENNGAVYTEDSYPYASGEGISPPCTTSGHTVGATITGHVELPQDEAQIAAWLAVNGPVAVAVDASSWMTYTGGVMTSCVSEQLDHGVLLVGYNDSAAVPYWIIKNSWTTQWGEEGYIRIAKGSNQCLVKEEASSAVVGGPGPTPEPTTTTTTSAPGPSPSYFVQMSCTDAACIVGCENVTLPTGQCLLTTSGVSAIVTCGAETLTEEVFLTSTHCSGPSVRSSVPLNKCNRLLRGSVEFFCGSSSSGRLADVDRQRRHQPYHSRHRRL
#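 Purified cruzain at 1.5 nM, pre-incubated 15 min with compound at room temperature in 100 mM sodium acetate pH 5.5, 5 mM DTT, 0.00005% Triton X-100. Reaction started with 2 uM Z-FR-AMC; AMC fluorescence increase over 60 s gives rate.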
# Cruzain inh Det – qHTS Assay for Promiscuous and Specific Inhibitors of Cruzain (with detergent). Cruzipain (Trypanosoma cruzi), P25779. purified cruzain, Z-FR-AMC fluorescence, 0.01% Triton. Potency, µM, for inactives: max response, negative = inhibition, hits mostly inhibitors. hit rate 0.43% among 200,000. AID 1478, 2009;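 note: plate controls were neutral wells for no effect and buffer without enzyme for full effect; nearly all actives have a fitted effect of over 40% in size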
#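 Z-FR-AMC hydrolysis (2 uM substrate) by cruzain (1.5 nM) monitored kinetically at ex 360/em 450 nm after 15 min room-temperature compound exposure; 0.01% Triton X-100, pH 5.5, 5 mM DTT.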
# Active calls of the source: *; ? = inconclusive. In the library only some 2.6% were active in any assay of this set; here they are far more common. Calls come from the whole dose curve; as a rule, active = well fitted curve in the direction sought with a large enough effect; inconclusive = small, poorly fitted or top-dose-only effect, or another doubt; inactive = no such curve, though single readings can be large; an effect the other way counts as inactive or inconclusive. Potency is the fitted concentration of half-maximal effect.
SMILES,Cruzain noTriton,Cruzain inh Det
CN(C)CCN1CCc2ccccc21,-10%,-3%
CCOc1ccc(C2c3[nH]c4ccccc4c3CCN2C(=O)CCC2CCCC2)cc1 (stereo not given),?,3%
O=S(=O)(c1ccccc1)c1nc(-c2ccco2)oc1NCc1ccco1,-7%,-9%
O=C(/C=C/Nc1ccc(F)c(F)c1)c1ccc(Br)cc1,25µM*,-6%
O=C1OCCN1C(=O)[C@H]1[C@H](c2ccccc2)C(c2ccccc2)=NN1c1ccc(Br)cc1,20µM*,-5%
CCOC(=O)c1c(-c2ccc(C)cc2)csc1NC(=O)c1cc2ccccc2oc1=O,-7%,0%
O=S(=O)(c1ccc(F)cc1)c1nc(-c2ccccc2F)oc1N1CCCCC1,-5%,-10%
CC(=O)Nc1sc(NC(=O)c2ccccc2)nc1-c1cccs1,-5%,0%
CC1(C)CC(=O)c2sc(NC(=O)CCS(=O)(=O)c3ccccc3)nc2C1,-6%,-4%
CNC(=O)c1sccc1S(=O)(=O)Cc1c(Cl)cccc1Cl,-7%,7%
CCOC(=O)C1=C(C)NC(C)=C(C(=O)OCC)C1c1cccs1,7%,-4%
O=C1N/C(=N\N=C\c2ccc3ncccc3c2)SC1Cc1ccc(SC(F)F)cc1 (stereo not given),16µM*,25µM*
CCOC(=O)c1ccc(-c2ccc(/C=C(\C#N)C(=O)Nc3c(C)cccc3Cl)o2)cc1,-1%,-2%
Cc1ccc(S(=O)(=O)Nc2ccc3c(c2)c(C(=O)OC(C)C)c(C)n3S(=O)(=O)c2ccc(C)cc2)cc1,5µM*,-3%
CC(C)CCNC(=O)c1cccc(-n2cnc3cccnc32)c1,-10%,1%
O=C(CCc1ccccc1)c1ccc2c(c1)OCCCO2,?,-2%
N#C/C(=C\c1ccc(-c2ccccc2Cl)o1)C(=O)Nc1nc2ccccc2s1,?,-5%
CCOC(=O)c1cc(-c2ccccc2)sc1NC(=O)CC(C)C,-10%,-9%
CCC(CC)C(=O)NCCc1cc2cc(C)c(C)cc2[nH]c1=O,7%,4%
Cc1cccc(N2CCN(C(=O)c3ccc4nc(-c5ccco5)c(-c5ccco5)nc4c3)CC2C)c1 (stereo not given),2%,-2%
Cc1c(Cl)cccc1NC(=O)CSc1ncc(S(=O)(=O)c2ccc(C(C)C)cc2)c(=O)[nH]1,?,28µM*
Cc1ccc(S(=O)(=O)Nc2cccc(-c3ccc(N4CCC(C)CC4)nn3)c2)s1,-13%,-4%
COC(=O)c1oc2ccc(Br)cc2c1NC(=O)c1ccccc1,13µM*,2%
O=C(Nc1cnn(Cc2ccc(Cl)cc2Cl)c1)c1noc2c1CCc1ccccc1-2,7.9µM*,-6%
CN1CCN(NC(=O)c2ccc(Cl)c([N+](=O)[O-])c2)CC1,-4%,5%
SMILES,Cruzain noTriton,Cruzain inh Det
Cc1cccc(CCNc2nc3ccccc3n3nnnc23)c1,-12%,4%
CCN(CC)c1ccc(NS(=O)(=O)c2ccc(-c3cnc(C4CC4)o3)cc2)c(C)c1,-14%,-6%
O=C(CNC(=O)/C(=C\c1ccccc1)NC(=O)c1ccc(Br)cc1)OCc1ccccc1,-10%,-30%
Cc1ccc(-c2nc3sccn3c2Nc2ccccc2C)cc1,25µM*,-13%
CC(C)c1ccc(-c2c(C#N)c(N)nc(SCC(=O)N3CCCCCC3)c2C#N)cc1,-9%,-3%
Clc1ccc(N2CC3CCC(C2)N3)nn1,5%,3%
Brc1ccc(-c2ccc(/C=N/Nc3nncc(-c4ccccc4)n3)o2)cc1,-6%,5%
N#Cc1c(N)nc(SCc2ccncc2)c(C#N)c1-c1cccs1,25µM*,-6%
CCCn1c2ccccc2c2nnc(SCC(=O)Nc3ncccn3)nc21,-9%,-18%
O=C1NN(c2ccccc2)C(=O)/C1=C\c1cccc(OC(=O)c2cccs2)c1,?,-16%
NC(=O)c1ccc(NC(=O)COC(=O)c2cccc(Oc3ccccc3)c2)cc1,16µM*,1%
O=C1CS(=O)(=O)C2(C(=O)N(Cc3cccc(F)c3)c3ccccc32)N1c1ccccc1 (stereo not given),10µM*,-6%
CCCCCc1c2c(cc(O)c1C(=O)O)OC(=O)c1cc(C(=O)CCCC)c(OC)cc1O2,?,18µM*
CC(C)CCNS(=O)(=O)c1ccc(-c2ccc(S(=O)(=O)NCCC(C)C)cc2)cc1,10µM*,-1%
O=C(Nc1cccc(C(=O)N2CCN(c3cccc(Cl)c3)CC2)c1)c1nsc2ccccc12,?,-1%
Cc1ccccc1OCc1nnc(SCc2cc(=O)c3ccccc3[nH]2)n1C,-3%,-1%
Cc1cc(C)c(-c2cc(NC(=O)COC(=O)c3ccc(CO)cc3)n(-c3ccccc3)n2)cc1C,21%,-6%
CC(=O)c1c(C)oc2ccc(NS(=O)(=O)c3ccc(C(C)C)cc3)cc12,8%,-10%
COc1ccc(OC)c(NC(=O)c2cc(-c3cc(Cl)ccc3O)n[nH]2)c1,?,0%
CCOc1ccc(C2C(C#N)=C(N)SC(N)=C2C#N)cc1OCC,-1%,-11%
Cc1nc(SCC(=O)Nc2ccccc2C(F)(F)F)c(C#N)c(C)c1CC(=O)c1ccc(Br)cc1,-12%,-1%
CCOC(=O)CCCSc1nc(-c2ccc3c(c2)OCO3)cc(C(F)(F)F)c1C#N,25µM*,-4%
CCOc1ccc(/C(O)=C2/C(=O)C(=O)N(c3nc(C)c(C)s3)C2c2ccco2)cc1 (stereo not given),-27%,-10%
N#Cc1ccc(-c2ccccc2)nc1SCC(=O)c1cc2ccccc2oc1=O,20µM*,-5%
CC1(C)C(=O)C=C[C@@]2(C)C1=C(O)C(=O)[C@@]1(C)C2CC[C@@]2(C)C(c3ccoc3)C[C@H]3O[C@@]321 (stereo not given in full),-2%,-1%
SMILES,Cruzain noTriton,Cruzain inh Det
Clc1ccc(C2=Nn3c(nnc3-c3cccs3)SC2)cc1,7.9µM*,-9%
CCOc1ccc(NC(=O)CCS(=O)(=O)c2ccc3nc(C)sc3c2)cc1,0%,0%
O=Nc1c(-c2c(O)[nH]c3cc(Br)ccc23)[nH]c2ccccc12,32µM*,-3%
CSc1ccccc1NC(=O)c1ccccc1N(Cc1ccccc1)S(C)(=O)=O,-7%,0%
N#Cc1c(-c2ccccc2)cc(-c2ccccc2)nc1SCC(O)CS(=O)(=O)Cc1ccc(Cl)cc1 (stereo not given),7.9µM*,-5%
COc1ccc(/C=C(\C#N)C(=O)OCC(=O)Nc2c(C)cccc2C)cc1,?,-1%
CC1(C)Cc2nc3sc4c(=O)n(CC(=O)NCc5ccco5)cnc4c3cc2CO1,3%,-2%
CCCn1c(=N)c(C(=O)NCC2CCCO2)cc2c(=O)n3cccc(C)c3nc21 (stereo not given),?,32µM*
Cc1ccc(Cl)cc1NC(=O)C(Cc1ccccc1)NS(=O)(=O)c1cccc2nsnc12 (stereo not given),25µM*,-4%
COc1ccc(CN2C(=O)CN(C3CCCCCC3)C(=O)C2c2ccc(F)cc2)cc1 (stereo not given),9%,-1%
CCOc1ccc(S(=O)(=O)Nc2cc3c(C(=O)OCc4ccccc4)c(C)oc3c3ccccc23)cc1,-2%,-2%
CCOc1ccccc1NC(=O)C1CCN(S(=O)(=O)c2ccc3c(c2)CCCN3C(C)=O)CC1,?,0%
Cc1cccc(NC(=O)CSc2nnc(NC(=O)c3ccc(S(=O)(=O)N4CCOCC4)cc3)s2)c1C,-11%,-1%
COCC(=O)O,0%,5%
N#Cc1cc2c(=O)n3ccccc3nc2n(CCCN2CCOCC2)c1=O,?,28µM*
CCc1ccc(NC(=O)CSc2nc3cc(C(=O)OC)ccc3c(=O)n2Cc2ccco2)cc1,5µM*,1%
COc1cccc2c1cc1c(=O)n(CC(=O)NCc3ccc(C)o3)nc(C)n12,6%,-2%
